Screening results (PubChem)
IL1B secr inh: blocks inflammasome-driven IL-1 beta release. AID 743279. activity change, % at 57.5 µM. 4.7% of 360,000 active. THP-1 LPS/ATP IL-1B secretion, AlphaLISA, 16 h; hits give low values; in the data active = activity change below about -50%; inconclusive = mostly about -30% to -49%
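THP-1 cells pretreated 1 hr with compounds (up to 57.5 uM final), then stimulated with LPS (250 ng/mL final) plus ATP (1.25 mM final); secreted IL-1B measured by AlphaLISA after 16 hr, decreased signal indicating inhibition.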
TDP1 block: blocks human tyrosyl-DNA phosphodiesterase 1 | 0.28% of 350,000 active | Potency, µM (top dose mostly 130 µM), inactives show at the top dose activity change, negative = inhibition, usual class: inhibitors | recombinant TDP1, AlphaScreen DNA substrate cleavage | Q9NUW8; also: potency is read from the fitted curve at half-maximal effect; nearly all actives have a fitted effect of over 40% in size
Target sequence (Q9NUW8 whole entry, looked up): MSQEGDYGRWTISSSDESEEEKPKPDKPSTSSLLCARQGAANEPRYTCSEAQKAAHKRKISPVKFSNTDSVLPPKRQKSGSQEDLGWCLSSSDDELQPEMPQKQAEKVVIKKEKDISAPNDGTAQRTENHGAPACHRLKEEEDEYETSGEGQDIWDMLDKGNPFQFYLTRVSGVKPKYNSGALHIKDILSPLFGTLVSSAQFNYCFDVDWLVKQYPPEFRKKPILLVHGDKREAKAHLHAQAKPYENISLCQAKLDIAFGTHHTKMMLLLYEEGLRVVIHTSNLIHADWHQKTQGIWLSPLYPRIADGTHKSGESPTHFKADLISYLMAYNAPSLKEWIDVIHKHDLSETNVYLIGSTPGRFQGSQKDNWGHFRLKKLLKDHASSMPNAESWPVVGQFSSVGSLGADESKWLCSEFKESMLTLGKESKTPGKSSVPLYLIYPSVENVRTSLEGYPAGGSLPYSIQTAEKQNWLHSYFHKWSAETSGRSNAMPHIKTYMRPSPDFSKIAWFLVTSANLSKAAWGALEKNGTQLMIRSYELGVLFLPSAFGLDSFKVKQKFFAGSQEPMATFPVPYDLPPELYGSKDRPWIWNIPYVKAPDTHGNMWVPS
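Signal: AlphaScreen proximity between streptavidin donor and anti-FITC acceptor beads on intact substrate. Reaction: Tdp1 1 nM, substrate 15 nM final, 5 min RT after 15 min compound preincubation.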
Giardia kill: Giardia lamblia killing; Giardia lamblia trophozoite viability; activity change, % at 7.66 µM, hits read low; 0.15% of 340,000 active; in the data active = activity change below about -80%; inconclusive = between about -30% and that limit;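 also: parasites exposed to compound for two days anaerobically before the ATP read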
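Giardia trophozoites, 100 cells per well, were exposed to compounds for 48 hrs at 37 deg C under anaerobic conditions; viability was then read as ATP content by bioluminescence after 15-30 min at room temperature.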
DT40 TDP1 no CPT: qHTS for Inhibitors of human tyrosyl-DNA phosphodiesterase 1 (TDP1): qHTS in cells in absence of CPT | DT40 Tdp1-/- hTDP1 cells, no CPT, ATP luminescence, 48 h | Potency, µM (titrated, usually from 46.2 µM), for inactives: top-dose activity change, negative = growth inhibition, hits mostly inhibitors | 15% of 420,000 active; also: potency is read from the fitted curve at half-maximal effect; nearly all actives have a fitted effect of over 55% in size
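Seeded 400 DT40-hTDP1 cells/well (vehicle DMSO, no 20 nM CPT); pinned compounds; ≥48 hr at 37 °C; CellTiter-Glo luminescence as viability measure.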
ELG1 DNA repair: blocks ELG1-dependent DNA repair in HEK293T cells | HEK293T ELG1-luciferase reporter, luminescence, 16 h; DNA damage induced by 5-fluorouridine | Potency, µM (doses to about 46.1 µM), inactives show at the top dose activity change, negative = inhibition, usual class: inhibitors | 2.3% of 330,000 active | AID 504467; also: potency is read from the fitted curve at half-maximal effect; nearly all actives have a fitted effect of over 55% in size
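Luminescence from the luciferase reporter, measured 30 min after ONE-Glo reagent at room temperature, was the read-out. Beforehand, 2,000 cells per well were exposed for 16 hr at 37 °C to 5-fluorouridine together with compound or vehicle.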
TDP1 cell CPT: DT40-hTDP1 cell growth loss with CPT; chicken DT40 Tdp1-/-;hTDP1 cells + 20 nM CPT, ATP luminescence, 48 h; 12% of 420,000 active; Potency, µM (series often up to 46.2 µM), for inactives: top-dose activity change, negative = growth inhibition, usual class: inhibitors; also: potency is read from the fitted curve at half-maximal effect; nearly all actives have a fitted effect of over 55% in size
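Chicken DT40 Tdp1-/- cells complemented with human TDP1, 400 cells/well, exposed to compounds plus 20 nM camptothecin for at least 48 h at 37 C; viability read as ATP content by CellTiter-Glo luminescence.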
An asterisk follows results filed as active; i = inactive; ? = inconclusive; . = not tested or not shown; [ ] = remark or other dose. Rows were chosen to be rich in hits. Some 19% of all compounds tested hit in one or more screens of this group. Unless noted, calls follow the shape of the dose curve; as a rule, active = well fitted curve in the direction sought with a large enough effect; inconclusive = small, poorly fitted or top-dose-only effect, or another doubt; inactive = no such curve, though single readings can be large; an effect the other way counts as inactive or inconclusive. % is scaled to controls: 0 for no effect and ±100 for the full control effect.

SMILES	IL1B secr inh	TDP1 block	Giardia kill	DT40 TDP1 no CPT	ELG1 DNA repair	TDP1 cell CPT
S=C(Nc1ccc(Cl)cc1Cl)NC1CCN(Cc2ccccc2)CC1	4	2%	-5	16µM*	-3%	21µM*
CCCN1C(=O)c2cc(C(=O)Nc3ccc(OC)c(OC)c3)ccc2C1Nc1ccc(OC)c(OC)c1 (stereo not given)	23	6%	-5	?	?	-27%
CCOc1ccccc1NC(=O)c1ccc2[nH]c(C)c(C)c2c1	33	4%	-16	26µM*	18%	?
COc1ccc(-c2cc3ccccc3oc2=O)cc1NC(=O)c1ccc(Br)o1	-6	5%	9	?	?	-20%
CCOc1ccccc1NC(=O)CSc1nc2ccccc2nc1N1CCOCC1	12	-5%	-15	21µM*	?	23µM*
COC(=O)n1c(=S)oc2cc(Cl)ccc21	.	3%	.	.	14%	.
CCOc1ccc(CCN2C(=S)N([C@@H](Cc3ccc(O)cc3)CN3CCC[C@@H]3CN3C(=S)NC[C@@H]3Cc3ccccc3)C[C@@H]2Cc2ccccc2)cc1	-18	.	.	?	.	?
CCn1c2c(c3cc(C(=O)O)ccc31)CCCC2=O	10	0%	-8	26µM*	13%	?
CCCCNC(=O)CCCn1c(=O)c2ccccc2n(Cc2cccc(Cl)c2)c1=O	.	-3%	.	23µM*	.	23µM*
CCc1c(OC(C)=O)c2ccccc2n(C)c1=O	-2	6%	-7	1%	?	-21%
CCN(CC)c1ccc(S(=O)(=O)N(CC)CC)cc1NC(=O)C1CCCC1	-4	-10%	11	?	?	?
O=C(/C=C/[C@H]1O[C@@H](n2ccc(=O)[nH]c2=O)[C@H](O)[C@@H]1O)N1CCN(CCc2ccccc2)CC1	53	.	.	13%	.	0%
COc1ccc(S(=O)(=O)N2CCCC(C(=O)NCCC3=CCCCC3)C2)cc1 (stereo not given)	-1	3%	-17	?	-19%	-7%
CCOC(=O)[C@]12CCC=C1N(Cc1ccc3c(c1)OCO3)C(=O)[C@H](CC(=O)NCC13CC4CC(CC(C4)C1)C3)C2	?	.	.	23µM*	.	?
Cc1cc(N2CCC(C(=O)NCCC(C)C)CC2)n2nc(C)c(-c3ccc(Cl)cc3)c2n1	.	-1%	.	-17%	.	3%
CCc1ccc(NC(=O)CSc2nc3ccccc3c(=O)n2CCCC(=O)N2CCCC2)cc1	20	0%	-5	?	?	15µM*
Cc1ccccc1S(=O)(=O)NC(=O)C1(C)CCN1C(=O)CC(c1ccccc1)c1ccccc1 (stereo not given)	26	.	.	5.8µM*	.	5.8µM*
COc1ccccc1NC(=O)CSc1nnc(C2CCCCC2)n1-c1ccccc1	-24	.	9	12µM*	?	21µM*
Cn1nnnc1Sc1ncnc2scc(-c3ccc(-c4ccccc4)cc3)c12	.	-3%	6	.	?	.
CCC(C)c1c(NS(=O)(=O)c2ccc(C)cc2)o[nH]c1=O (stereo not given)	-11	.	-7	-16%	.	15%
COC(=O)c1ccc(Cn2c(=O)cc(C(F)(F)F)c3c(C)nn(C)c32)cc1	.	1%	.	15µM*	.	?
CN(CCC(=O)c1ccccc1)CCC(=O)c1ccccc1	-10	.	-4	2.9µM*	5%	4.6µM*
Nc1ncn([C@H]2C[C@H](O)[C@@H](CO)O2)c(=O)n1	4	.	?	0.1µM*	13%	0.041µM*
Cc1cc(Br)ccc1Nc1nc(N)nc(N)c1N=O	?	.	6	?	.	10µM*
COc1cc2c(cc1OC)C(C)=NC1(CCCCC1)C2	-13	0%	14	-3%	4%	2%
SMILES	IL1B secr inh	TDP1 block	Giardia kill	DT40 TDP1 no CPT	ELG1 DNA repair	TDP1 cell CPT
Cc1ccc(-c2nc3cccnc3s2)cc1NS(C)(=O)=O	-10	.	-29	21µM*	?	?
CCC(c1nnnn1C(C)(C)C)N1CCN(c2cc(Cl)ccc2C)CC1 (stereo not given)	-6	0%	-21	16µM*	?	?
Cc1ccc(S(=O)(=O)N2CCOCC2)cc1N/N=C(\C#N)c1nc2ccccc2[nH]1	2	3%	-22	26µM*	8.2µM*	?
CON(C)S(=O)(=O)c1cccc(C(=O)Nc2cccc(S(=O)(=O)NC3=NCCCCC3)c2)c1	-7	.	10	?	.	?
O=C(c1ccc(-c2ccccc2)cc1)N1CCN(c2ccc3c(c2)C2CC3CCN2C(=O)OCc2ccccc2)CC1 (stereo not given)	-8	.	.	?	.	?
CCOc1ccc(N2C(=O)CC(SC(=NC)Nc3ccc4c(c3)OCO4)C2=O)cc1 (stereo not given)	1	1%	-9	?	26µM*	-22%
O=C(/C=C/c1ccc(O)c([N+](=O)[O-])c1)c1ccc2ccccc2c1	-20	.	?	23µM*	2%	18µM*
CC1(C(=O)NS(=O)(=O)c2cccc(OC(F)F)c2)CCN1C(=O)C/C=C/c1ccccc1 (stereo not given)	20	.	.	-13%	.	-21%
COc1ccc(-c2nc3sc(CCNC(=O)c4cc(OC)c(OC)c(OC)c4)c(C)n3n2)cc1	.	0%	.	16µM*	.	23µM*
O=C(CCCCn1c(=O)c2ccccc2n(Cc2ccc(F)cc2Cl)c1=O)NCc1ccco1	-17	3%	-2	15µM*	?	18µM*
COc1cccc(/C=N/Nc2nn3cnnc3c3ccccc23)c1O	54	4%	26	1.2µM*	-5%	2.6µM*
COc1ccc(OC)c(CNC(=O)C2CCCN(c3ncnc4onc(-c5ccc(F)cc5)c34)C2)c1 (stereo not given)	.	4%	.	-8%	.	4%
CCCn1c2ccccc2c2cnn(CC(=O)N3CCC(C(=O)OCC)CC3)c(=O)c21	.	4%	.	?	.	?
CCCCOC(=O)c1ccc(Nc2nc3ccc(C(=O)c4ccccc4)cc3n3cnnc23)cc1	.	6%	.	16µM*	.	21µM*
CC1(C)c2ccccc2N2CC(=O)NC21/C=C/c1ccco1 (stereo not given)	-3	-5%	-30	23µM*	9%	?
O=C(Nc1ccc2oc(-c3ccccc3Cl)nc2c1)c1cncc(Br)c1	-24	3%	1	12µM*	?	7.3µM*
CCOc1ccc(C(=O)CCN2CCCCC2)cc1	-6	-4%	-3	?	-4%	21µM*
